# Test results as given in PubChem BioAssay AID686979 (National Center for Advancing Translational Sciences (NCATS), 2013).
# Hit rate of the full screen: of about 420,000 compounds, about 50,000 (12%) were called active. Another 26% or so got no clear call; they are omitted. The entries come from a sample that favours actives as a whole. Values without a mark were called inactive. Calls follow the shape of the dose curve; as a rule, active = well fitted inhibition curve with a large enough effect; inconclusive = small, poorly fitted or top-dose-only effect; inactive = flat fitted curve, though single readings scatter.
# Assay: qHTS for Inhibitors of human tyrosyl-DNA phosphodiesterase 1 (TDP1): qHTS in cells in presence of CPT; also: nearly all actives have a fitted effect of over 55% in size
# Settings: chicken DT40 Tdp1-/-;hTDP1 cells + 20 nM CPT, ATP luminescence, 48 h; series mostly up to 46.2 µM; activity change, negative = growth inhibition: at the top concentration
# Procedure, shortened: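 Chicken DT40 Tdp1-/- cells stably complemented with human TDP1 were seeded at 400 cells/well in medium containing 20 nM camptothecin, exposed to pin-transferred compounds, and grown at 37 °C for at least 48 hr. Viability was read as ATP luminescence.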
# % is scaled to controls: 0 for no effect and ±100 for the full control effect; potency is read from the fitted curve at half-maximal effect.
Compound,"activity change, negative = growth inhibition [%]",Potency
O=C(Cc1ccccc1)n1nc(-c2ccccc2)nc1NCc1ccco1,13.9,–
COc1ccc(C2c3c(oc4ccccc4c3=O)C(=O)N2Cc2ccc3c(c2)OCO3)cc1 (configuration not stated),-0.0902,–
CC(C)(c1ccccc1)c1ccc(OCCN)cc1,–,18.4 µM (active)
CC(C(=O)O)c1ccc(C2CCCCC2)c2ccccc12 (configuration not stated),15.3,–
Cc1oc(C(N)=O)cc1COc1ccc(C(N)=O)cc1,20.8,–
COc1ccc(C2(Nc3cccc(F)c3)C(=O)c3ccccc3C2=O)cc1,5.75,–
COc1ccc(C(=O)Nc2ccccc2C(=O)NCc2ccco2)cc1,-23.2,–
COC(=O)Cc1nc2c(N)nc(N)nc2[nH]c1=O,1.28,–
Cc1cc(C)c(S(=O)(=O)c2ccc(F)cc2C)c(=O)[nH]1,-5.32,–
CCOc1ccc(C(C(=O)NCCOC)N(CCOC)C(=O)CCC(=O)Nc2ccccn2)cc1 (configuration not stated),-15.2,–
Cn1c(=O)c2c(nc(N/N=C/c3cccs3)n2Cc2ccc(Br)cc2)n(C)c1=O,–,20.6 µM (active)
CCCCCNC(=O)Cc1ccc(OC)cc1,3.59,–
CCN(CC(=O)NCc1ccc(Cl)cc1)C(=O)CSc1ccccc1,-16.6,–
COc1cc(OC)c(/C=C/c2ccnc3ccccc23)c(OC)c1,–,10 µM (active)
CCn1cc(C(=O)NCC(=O)NC(C)(C)CO)c(=O)c2cc3c(cc21)OCO3,14.7,–
COc1ccc(C2CC(c3cccs3)=NN2C(=O)CCC(=O)O)cc1OC (configuration not stated),6,–
COc1cc(OC)cc(C(=O)N[C@H](C(=O)Nc2nc3ccccc3[nH]2)C(C)C)c1,–,1.64 µM (active)
COc1cc2c(cc1OC)CN(C(=O)c1ccc(S(=O)(=O)N3CCCCCC3)cc1)CC2,–,20.6 µM (active)
Cc1cccc(N2CCN(C(c3ccccc3)c3nnnn3CC3CCCO3)CC2)c1C (configuration not stated),–,20.6 µM (active)
O=C1CCCC(O)=C1N=Nc1ccc2ncsc2c1,4.68,–
COc1ccc(/C=C2/CCCc3ccccc3C2=O)cc1,–,5.8 µM (active)

Compound,"activity change, negative = growth inhibition [%]",Potency
CC(Oc1ccc2ccccc2c1)C(=O)NNC(=S)NC(=O)c1ccco1 (configuration not stated),–,23.1 µM (active)
Cn1ncc(Br)c1C(=O)NC1CCCC1,-11.4,–
COc1ccccc1C(=O)NCc1nnc(SC(C)C(=O)Nc2nccs2)n1C (configuration not stated),-3.89,–
CC1(c2cccc(N)c2)OCCO1,-8.34,–
O=C(Nc1ccccc1C(=O)NCC1CCCO1)c1ccccc1F (configuration not stated),6.83,–
Cc1c(CNC2CCCCC2)c(C(=O)O)c(C)n1Cc1cccc(Cl)c1,-21.2,–
O=C(Cc1ccccc1)NNS(=O)(=O)c1ccc([N+](=O)[O-])cc1,–,inactive
C=CCOc1ccc(/C=C/C(=O)OC(C)C(=O)Nc2ccc(NC(C)=O)cc2)cc1 (configuration not stated),4.08,–
CCOC(=O)CSc1nc2sc3c(c2c(=O)[nH]1)CC(C)(C)OC3,-16.6,–
CCOc1ccc(N2C(=O)CSC2=NC#N)cc1,0.495,–
O=Cc1cn(-c2ccccc2)nc1-c1ccccn1,-24,–
O=C(CSc1nnc(-c2ccccc2O)o1)NC1CCCCC1,-22.7,–
CC(=O)NN1C(=O)c2ccccc2NC1c1ccccc1 (configuration not stated),-3.53,–
O=C(NCc1ccc(Cl)cc1)C1CCN(S(=O)(=O)c2cccs2)CC1,–,11.6 µM (active)
OC[C@@H]1CN(Cc2ccc(Cl)cc2)C[C@H](n2cnc3c(NCc4ccncc4)ncnc32)O1,-15.7,–
Cc1ccc(N2C(=O)C(CC(=O)Nc3cccc(F)c3)N(CCc3ccncc3)C2=O)cc1 (configuration not stated),-13.6,–
CCOC(=O)CSc1nnc(-c2ccco2)n1C,-0.885,–
COc1ccc(-c2nnc(SCC(=O)Nc3cccnc3Cl)n2C)cc1,-0.741,–
O=S1(=O)CC(N2CCN(CCO)CC2)CN1Cc1cn(Cc2cccc(Cl)c2)nn1 (configuration not stated),-12.2,–
CC(=O)Nc1ccc(NC(=O)CSc2nnc(COc3ccccc3C)n2CC2CCCO2)cc1 (configuration not stated),-5.96,–
CN1CCN(S(=O)(=O)c2ccc(Nc3ccc(F)cc3)nc2)CC1,-5.23,–

Compound,"activity change, negative = growth inhibition [%]",Potency
COC(=O)C(C)Oc1ccc2c(-c3cccc([N+](=O)[O-])c3)cc(=O)oc2c1 (configuration not stated),-14.6,–
COCCCNC(=O)CCc1nc2cccnc2n1Cc1ccc(OC)cc1,-3.73,–
COC1=CC(=O)OC(c2ccc(OC)cc2)C1 (configuration not stated),10.2,–
O=C(CCn1c(=S)[nH]c2ccccc2c1=O)NCCCN1CCCC1=O,4.25,–
CC(=O)C[C@@H]1OC[C@H](C)N1S(=O)(=O)c1ccc(C)cc1,25.5,–
COc1cc(C2C(C(=O)c3sc(C)nc3C)=C(O)C(=O)N2CCN(C)C)cc(OC)c1OC (configuration not stated),17.6,–
Cc1cc(C)cc(N(CC(=O)NC2CCCC2)C(=O)CCC(=O)Nc2nccs2)c1,0.0142,–
Cn1cc[n+](C)c1COc1ccc(C=O)cc1,-5.51,–
CNC(=O)NC(=O)CSc1nnc(-c2ccc(F)cc2)n1CC1CCCO1 (configuration not stated),4.38,–
NC(=O)N/N=C\c1cccs1,-2.34,–
CC1(c2ccc(Cl)cc2)NC(=O)N(CC(=O)c2ccc3c(c2)OCO3)C1=O (configuration not stated),-26.1,–
COc1cccc(Cn2c(=O)c(-c3ccccc3)nc3cnc(OC)nc32)c1,11.2,–
C=CCn1c(CSc2nc3ccccc3s2)nnc1SCC(=O)NCc1ccco1,3.96,–
CCC(CC)NC(=O)CSc1nnc(-c2c[nH]c3ccccc23)o1,-16.9,–
CCOC(=O)C1CCN(C(=O)C2CCCN(S(=O)(=O)c3ccc(OC)c(Cl)c3)C2)CC1 (configuration not stated),–,16.4 µM (active)
O=C(CN1CCN(S(=O)(=O)c2ccc(F)cc2)CC1)NC1CC1,-0.247,–
COCc1nnc(NC(=O)c2ccc3c(c2)OCO3)s1,2.7,–
COCCN1CCN(C(=O)c2sc3ncnc(NCC4CCCO4)c3c2C)CC1 (configuration not stated),6.09,–
Cc1cccc(-c2ncc(CN3CCC(CO)(CCCc4ccccc4)CC3)cn2)c1,–,23.1 µM (active)
Cc1ccc(S(=O)(=O)/N=C(/Nc2ccccn2)c2ccc(Cl)cc2)cc1,-19.3,–
